Where “and” joins values, the source holds several entries; their conditions need not be identical. Identical values can stand only once. About 83,000 compounds went through this panel and 20% of them were active in at least one assay; those are over-represented in the sample as a whole.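 Method: cells in 96-well plates; compound added at one concentration; 48 h incubation; percent growth measured; values under 10 scored active.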 Calls of active or inactive are those of the source.

For this assay, the system named is UACC-62 melanoma. Briefly: NCI-60 one-dose screen, 48 h (100 = growth as untreated, 0 = no growth, -100 = all killed). The note with it: 10 µM unless noted.
Turning to `CC1(C)CC2(C)OC(=N)C1(C#N)C2(C#N)C#N` (stereo not given), the growth was -92.9% [100 µM] (active). With `N#Cc1c(=N)cc2c3ccccc3oc3c(C#N)c(N)[nH]c1c32` the figure was 74.6% [100 µM] (inactive) and 13.9% [100 µM] (inactive); with `CN(C)CCNc1ccc(NCC[N+](C)(C)Cc2ccc([N+](=O)[O-])cc2)c2c1C(=O)c1ccccc1C2=O`, 37.1% [25 µM] (inactive) and 1.14% [25 µM] (active). With `COc1cc(Nc2ccc3c(c2)CCC3)nc(OC)n1` the figure was 42.1% [100 µM] (inactive) and 2.26% [100 µM] (active); with `COc1cc2c(cc1-c1coc3cc(OCC=C(C)C)ccc3c1=O)OCO2`, 0.442% [100 µM] (active) and 1.53% [100 µM] (active); with `CC(=O)Oc1ccc2ccc(=O)oc2c1OC(C)=O`, 24.4% [100 µM] (inactive) and -66.3% [100 µM] (active). With `N#Cc1c(SCc2ccccc2)nc(-c2ccccc2)[nH]c1=S`, the growth was -44.7% [100 µM] (active) and 1.92% [100 µM] (active).

Take `CC(=O)OC(=C(C#N)C#N)c1nccnc1C(C)=O`: the growth was 96.4% [20 µM] (inactive) and -99.5% [20 µM] (active). Regarding `O=c1[nH]c(=O)n(C2CC(O)C(CO)O2)cc1Br` (stereo not given), the growth is 72.2% [100 µM] (inactive) and 19.1% [100 µM] (inactive). Regarding `CC(O)c1cc2c(s1)C(=O)c1ccsc1C2=O` (stereo not given), the growth was -61.7% [100 µM] (active) and -100% [100 µM] (active).

On to `Cc1ccc(/C=N/Nc2ccc3ccccc3n2)s1`, for which the growth was 11.2% [100 µM] (inactive) and -100% [100 µM] (active). Consider `CC(C)=CCC/C(C)=C/CC/C(C)=C/CC/C(C)=C/C=C/C=C(\C)CC/C=C(\C)CC/C=C(\C)CCC=C(C)C`, for which the growth is 75.8% [100 µM] (inactive) and 45% [100 µM] (inactive). Then `NNC1=N/C(=C\c2ccco2)C(Cl)=N1`, with 10.8% [100 µM] (inactive) and -100% [100 µM] (active). With `N#CC1=C(N)OC(c2cccc([N+](=O)[O-])c2)C1(C#N)C#N` (stereo not given) the figure was -52.1% [100 µM] (active) and -93.7% [100 µM] (active); with `CCOC(=O)CCCOc1cc(-c2ccccc2F)nc2cc3c(cc12)OCO3`, 31.5% [100 µM] (inactive) and -31.4% [100 µM] (active); with `CC(=O)OCC1=C(C)C[C@H]([C@@H](COC(C)=O)C2CCC3C4C[C@H]5O[C@]56CC=CC(=O)[C@]6(C)C4CC[C@@]32C)OC1=O` (stereo not given in full), -91% [50 µM] (active) and -99.6% [50 µM] (active).

For the molecule `Cc1cc2c3c(nc4ccccc42)C(=O)c2cccnc2-c3n1`, the growth was -89.9% [100 µM] (active) and -100% [100 µM] (active). `Nc1nc(Nc2cc(F)c(Cl)c(F)c2)cc(=O)[nH]1`: the growth was 85.2% [100 µM] (inactive) and -90.5% [100 µM] (active). `CC(C)=CCC/C(C)=C/CC/C(C)=C/CSc1ccc(Cl)cc1C(=O)O`: the growth was -72.3% [100 µM] (active) and 10.4% [100 µM] (inactive). Turning to `CCOC(=O)C1(C#N)C(=O)c2cc[n+](CC[n+]3ccc4c(c3)C(=O)C(C#N)(C(=O)OCC)C4=O)cc2C1=O` (stereo not given), the growth was 66.6% [100 µM] (inactive) and 29.5% [100 µM] (inactive). Regarding `O=C1N(c2ccccc2)N=C2c3ccncc3C3=NN(c4ccccc4)C(=O)C123` (stereo not given), the growth is 59.9% [100 µM] (inactive) and 10.7% [100 µM] (inactive). As to `CC(=O)NC(CS/N=N/c1nc[nH]c1C(N)=O)C(=O)O` (stereo not given), the growth is -5.07% [100 µM] (active) and 0.469% [100 µM] (active). With `CCCn1c2c(c3ccccc3c1=O)C(=O)c1ccccc1-2` the figure was 63.1% [100 µM] (inactive) and 8.48% [100 µM] (active); with `Nc1cc2c3c(cccc3c1)C(=O)N(c1ccc(OCCN3CCCCC3)cc1)C2=O`, -67.3% [100 µM] (active) and -100% [100 µM] (active). Then `C[C@]12CC[C@@H]3c4cc(Br)c(O)c(Br)c4CC[C@H]3[C@@H]1CC(Br)C2=O` (stereo not given in full), with -79.5% [100 µM] (active) and -97.9% [100 µM] (active).

Values taken from PubChem BioAssay (NCI).
